Among the data in PubChem BioAssay (Tox21) are Potency values, retold here.

Assay [1] is described as follows: Nuclear factor erythroid 2-related factor 2/antioxidant responsive element (Nrf2/ARE) small molecule agonists: qHTS cell viability counter screen in human keratinocytes (AID 1919968; active = well fitted curve in the direction sought with a large enough effect in the repeat runs; an effect the other way counts as inactive or inconclusive; note: nearly all actives have a fitted effect of over 55% in size; note: potency is the fitted concentration of half-maximal effect). The method in brief: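 CellTiter-Fluor fluorescence, read 1 h after reagent, gave viability in the same wells as the ARE-luciferase assay. KeratinoSens cells (1,500/well) had 23 h compound exposure at 37 C/5% CO2 following 5 h plating.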
(In general: qHTS replaces the single test concentration by a dilution series.)

Assay [2] can be described thus: Nuclear factor erythroid 2-related factor 2/antioxidant responsive element (Nrf2/ARE) small molecule agonists: luciferase reporter gene qHTS assay in human keratinocytes (AID 1919969). Note: nearly all actives have a fitted effect of over 35% in size. Note: potency is the fitted concentration of half-maximal effect. For orientation: A reporter such as luciferase makes a cellular process visible.
Assay [3] deals with KiSS-1 receptor (Homo sapiens) (UniProt Q969F8). The assay is described as follows: Human kisspeptin (KISS1R) small molecule agonists, calcium flux assay in KISS1R-HEK293 cells (AID 1920064; active = well fitted curve in the direction sought with a large enough effect in the repeat runs; an effect the other way counts as inactive or inconclusive). The method in brief:
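Agonist mode: intracellular calcium rise tracked at 1 s intervals over 3 min (480/540 nm) immediately after compound addition to dye-loaded KISS1R-HEK293 stable cells. Each compound tested at 15 concentrations in triplicate.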
On the technique in general: Calcium flux is commonly read through the fluorescence of an indicator in the cells.

Assay [4] is described as follows: G protein-coupled receptor (GPCR) small molecule agonists, calcium flux assay: HEK293 wild type cell line counter screen (AID 1920065). The method in brief: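 Calcium flux counter screen: compound added in agonist mode at 15 concentrations in triplicate to dye-loaded parental HEK293 cells. Fluorescence (480/540) read kinetically for 3 min; ATP served as positive control.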

Assay [5] can be described thus: p53 small molecule agonists, cell-based qHTS assay with rat liver microsomes (AID 1963578). An outline of the steps:
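Read-out is beta-lactamase reporter fluorescence (LiveBLAzer, 2 h, room temperature, dark) in p53RE-bla cells treated 16 h at 37 C with compound, rat liver microsomes and NADPH, both 0.5 mg/mL final.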

Assay [6] can be described thus: p53 small molecule agonists, cell-based qHTS assay with rat liver microsomes: qHTS cell viability counter screen (AID 1963580). Note: nearly all actives have a fitted effect of over 45% in size. The method in brief: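 Rat liver microsome (0.5 mg/mL final) and NADPH (0.5 mg/mL final) co-incubation with compounds for 16 h at 37 C on HCT-116 p53RE-bla cells; cytotoxicity taken from intracellular ATP luminescence.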
Assay [7] can be described thus: p53 small molecule agonists, cell-based qHTS assay: qHTS cell viability counter screen (AID 1963581). Note: nearly all actives have a fitted effect of over 45% in size. Note: potency is the fitted concentration of half-maximal effect. The method in brief: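 Counter screen read by CellTiter-Glo luminescence (ATP content, 30 min at room temperature), run in the same wells as the beta-lactamase reporter read. HCT-116 p53RE-bla cells saw compounds for 16 h at 37 C.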
The target of assay [8] is 5-hydroxytryptamine receptor 2A (Homo sapiens) (UniProt P28223). The assay is described as follows: 5-hydroxytryptamine receptor 2A (HTR2A) small molecule agonists, cell-based qHTS assay (AID 1963587). Note: nearly all actives have a fitted effect of over 30% in size. Note: potency is the fitted concentration of half-maximal effect. An outline of the steps: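 Kinetic calcium-flux fluorescence (2 min, 1 sec intervals) after compound addition in agonist mode. HTR2A-CHO cells were cultured 18 h, then dye-loaded 1 h at 37 C.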

The target of assay [9] is Muscarinic acetylcholine receptor M1 (Homo sapiens) (UniProt P11229). The assay is described as follows: Cholinergic receptor muscarinic 1 (CHRM1) small molecule antagonists, cell-based qHTS assay (AID 1963588). Note: nearly all actives have a fitted effect of over 40% in size. Note: potency is the fitted concentration of half-maximal effect. An outline of the steps: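 Compounds were tested at 15 concentrations in three independent runs. Dye-loaded CHRM1-CHO cells were exposed 5 min at room temperature before stimulation by acetylcholine added at 50nM. Intracellular calcium was read kinetically on FDSS for 3 min.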

Assay [10] deals with Beta-2 adrenergic receptor (Homo sapiens) (UniProt P07550). The assay is described as follows: Adrenergic beta2 receptor (ADRB2) small molecule antagonists, cell-based qHTS assay (AID 1963592). Note: nearly all actives have a fitted effect of over 50% in size. Note: potency is the fitted concentration of half-maximal effect. The method in brief:
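Assay format: CHO-ADRB2 cells, 18-20hr seeding at 37C/5% CO2, then compound plus 1nM isoproterenol agonist mix for 0.5hr RT. Homogeneous time-resolved fluorescence cAMP detection after 1hr, expressed as 665/615 nm ratio.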

Assay [11] has as its target D(2) dopamine receptor (Homo sapiens) (UniProt P14416). The assay is described as follows: Dopamine D2 receptor (DRD2) small molecule agonists, cell-based qHTS assay (AID 1963594). Note: nearly all actives have a fitted effect of over 35% in size. An outline of the steps:
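cAMP accumulation in DRD2-HEK293 cells measured by HTRF after 1 h detection; compounds added 10 min before NKH477 (200nM […]) forskolin-analogue stimulation, 30 min at room temperature, with Ro20-1724 present at 0.1 mM final.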

Assay [12] shares this target. The assay can be described thus: Dopamine D2 receptor (DRD2) small molecule antagonists, cell-based qHTS assay (AID 1963595; active = well fitted inhibition curve with a large enough effect in the signal ratio in the repeat runs, with a control signal flat; the % refers to the signal ratio; note: potency is the fitted concentration of half-maximal effect). The method in brief: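 HEK293 cells stably expressing DRD2, preincubated with 0.1 mM Ro20-1724 and compounds 10 min, were stimulated with 200 nM NKH477 plus 12 nM quinpirole for 30 min at room temperature; cAMP measured by HTRF (665/620 nm).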

Assay [13] is described as follows: p53 small molecule agonists, cell-based qHTS assay with human liver microsomes (AID 1963577). An outline of the steps: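 Compounds act here after metabolic activation: human liver microsomes and NADPH, both at 0.5 mg/mL final, were co-added to p53RE-bla cells. Incubation ran 16 h at 37 C, followed by LiveBLAzer detection.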
Assay [14] in a line: p53 small molecule agonists, cell-based qHTS assay with human liver microsomes: qHTS cell viability counter screen (AID 1963579). Note: nearly all actives have a fitted effect of over 45% in size. Note: potency is the fitted concentration of half-maximal effect. An outline of the steps:
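Cells carrying the p53 response-element beta-lactamase reporter are treated for 16 h at 37 C with test compounds in the presence of human liver microsomes and NADPH (both 0.5 mg/mL final); ATP-based CellTiter-Glo luminescence then reports viability.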

Assay [15] is described as follows: p53 small molecule agonists, cell-based qHTS assay (AID 1963582; active = well fitted activation curve with a large enough effect in the signal ratio in the repeat runs, not every such curve was filed as active; the % refers to the signal ratio). An outline of the steps: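 Read-out is beta-lactamase FRET fluorescence after 2 h at room temperature with LiveBLAzer B/G substrate. p53 response element-bla cells were treated 16 h at 37 C with compounds in DMSO, added 5 h after seeding.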
Assay [16] addresses 5-hydroxytryptamine receptor 2A (Homo sapiens) (UniProt P28223). The assay is described as follows: 5-hydroxytryptamine receptor 2A (HTR2A) small molecule antagonists, cell-based qHTS assay (AID 1963586). Note: nearly all actives have a fitted effect of over 45% in size. Note: potency is the fitted concentration of half-maximal effect. The method in brief:
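CHO cells stably expressing human HTR2A were plated for 18 h at 37 C, then loaded with calcium dye for 1 h. Compounds were preincubated 5 min at room temperature before DOI (4 nM solution) was added. Kinetic fluorescence was read for 3 min.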

For assay [17], the target named is Muscarinic acetylcholine receptor M1 (Homo sapiens) (UniProt P11229). The assay is described as follows: Cholinergic receptor muscarinic 1 (CHRM1) small molecule agonists, cell-based qHTS assay (AID 1963589). Note: nearly all actives have a fitted effect of over 35% in size. The method in brief:
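Agonist-mode calcium-flux screen: compounds at 15 concentrations, three independent runs, were pin-transferred onto dye-loaded human CHRM1-CHO cells. Fluorescence was then recorded kinetically every second over minutes.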

Assay [18] can be described thus: cAMP Responsive Elements (CRE) small molecule agonists, cell-based qHTS assay (AID 1963590). The method in brief:
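Agonist mode: compound added to CRE-bla HEK 293T cells (2,000/well, 18 h after plating) for 3 h at 37 C/5% CO2. Reporter activity detected via FRET beta-lactamase substrate, 2 h room-temperature loading.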

The target in assay [19] is Beta-2 adrenergic receptor (Homo sapiens) (UniProt P07550). The assay is described as follows: Adrenergic beta2 receptor (ADRB2) small molecule agonists, cell-based qHTS assay (AID 1963593).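 Note: CHO cells stably overexpressing human ADRB2.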 The method in brief: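 CHO cells stably over-expressing ADRB2 were plated overnight at 37C, then dosed with compounds plus a stimulation mix containing 100uM IBMX and 25uM Ro-20-1724 for 0.5hr at room temperature. cAMP was measured by HTRF competition, 1hr.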

Assay [20] is described as follows: cAMP Responsive Elements (CRE) small molecule antagonists, cell-based qHTS assay (AID 1963591; active = well fitted inhibition curve with a large enough effect in the signal ratio in the repeat runs, not every such curve was filed as active; the % refers to the signal ratio). The method in brief:
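Antagonist mode: compounds are added alongside the adenylyl cyclase activator NKH477 (0.25 uM final) to CRE-bla HEK293T cells for 3 h. LiveBLAzer FRET substrate, 2 h at room temperature, reports bla expression.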

Unmarked numbers belong to inactive results. Inconclusive results are not listed. Active and inactive are the calls of the source. Unless noted, calls come from the whole dose curve.

Chain of KiSS-1 receptor (Homo sapiens) (Q969F8 whole entry, looked up): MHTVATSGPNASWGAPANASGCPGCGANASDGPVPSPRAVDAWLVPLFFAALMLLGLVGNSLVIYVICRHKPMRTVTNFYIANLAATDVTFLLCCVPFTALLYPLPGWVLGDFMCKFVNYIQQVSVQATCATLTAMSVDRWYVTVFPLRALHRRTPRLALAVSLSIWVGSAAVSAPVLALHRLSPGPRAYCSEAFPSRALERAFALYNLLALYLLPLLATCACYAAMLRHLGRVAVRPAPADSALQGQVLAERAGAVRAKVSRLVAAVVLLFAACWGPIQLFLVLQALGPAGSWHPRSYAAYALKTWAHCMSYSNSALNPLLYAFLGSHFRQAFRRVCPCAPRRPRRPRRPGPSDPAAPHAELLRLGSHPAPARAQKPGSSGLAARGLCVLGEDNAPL
Chain of D(2) dopamine receptor (Homo sapiens) (P14416 whole entry, looked up): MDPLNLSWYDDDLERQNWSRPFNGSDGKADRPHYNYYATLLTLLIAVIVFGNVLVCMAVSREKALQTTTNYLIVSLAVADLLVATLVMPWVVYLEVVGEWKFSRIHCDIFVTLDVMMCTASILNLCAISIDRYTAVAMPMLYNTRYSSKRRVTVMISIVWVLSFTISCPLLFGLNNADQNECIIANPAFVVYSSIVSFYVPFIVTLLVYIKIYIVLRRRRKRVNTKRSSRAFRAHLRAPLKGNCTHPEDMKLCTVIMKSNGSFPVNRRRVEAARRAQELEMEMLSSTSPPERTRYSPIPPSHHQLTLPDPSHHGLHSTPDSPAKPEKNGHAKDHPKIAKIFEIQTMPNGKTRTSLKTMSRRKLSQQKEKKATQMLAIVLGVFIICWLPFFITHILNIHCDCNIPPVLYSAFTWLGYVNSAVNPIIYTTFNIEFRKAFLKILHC
Chain of Beta-2 adrenergic receptor (Homo sapiens) (P07550 whole entry, looked up): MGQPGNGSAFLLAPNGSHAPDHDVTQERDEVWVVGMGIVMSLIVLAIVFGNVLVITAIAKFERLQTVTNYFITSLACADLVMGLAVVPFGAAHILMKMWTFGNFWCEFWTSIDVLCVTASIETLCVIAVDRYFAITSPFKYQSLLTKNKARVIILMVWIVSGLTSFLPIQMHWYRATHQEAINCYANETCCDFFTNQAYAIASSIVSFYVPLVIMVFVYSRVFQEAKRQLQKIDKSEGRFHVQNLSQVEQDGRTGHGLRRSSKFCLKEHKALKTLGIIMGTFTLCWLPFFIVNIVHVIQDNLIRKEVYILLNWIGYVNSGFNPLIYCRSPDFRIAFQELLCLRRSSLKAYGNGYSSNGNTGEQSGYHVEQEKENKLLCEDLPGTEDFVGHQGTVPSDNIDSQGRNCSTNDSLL
Chain of Muscarinic acetylcholine receptor M1 (Homo sapiens) (P11229 whole entry, looked up): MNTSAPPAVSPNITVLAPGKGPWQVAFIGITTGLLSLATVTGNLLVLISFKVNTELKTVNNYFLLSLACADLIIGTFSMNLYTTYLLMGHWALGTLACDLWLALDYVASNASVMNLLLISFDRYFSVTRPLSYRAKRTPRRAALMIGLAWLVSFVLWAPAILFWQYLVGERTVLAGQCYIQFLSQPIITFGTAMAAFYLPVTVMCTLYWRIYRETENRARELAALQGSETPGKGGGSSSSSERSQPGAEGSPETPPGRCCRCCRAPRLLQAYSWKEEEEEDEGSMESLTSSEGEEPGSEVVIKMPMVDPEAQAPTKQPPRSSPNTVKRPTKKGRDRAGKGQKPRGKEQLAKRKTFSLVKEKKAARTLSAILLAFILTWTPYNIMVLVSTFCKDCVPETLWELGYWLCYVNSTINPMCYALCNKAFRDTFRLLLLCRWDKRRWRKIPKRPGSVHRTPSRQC
Chain of 5-hydroxytryptamine receptor 2A (Homo sapiens) (P28223 whole entry, looked up): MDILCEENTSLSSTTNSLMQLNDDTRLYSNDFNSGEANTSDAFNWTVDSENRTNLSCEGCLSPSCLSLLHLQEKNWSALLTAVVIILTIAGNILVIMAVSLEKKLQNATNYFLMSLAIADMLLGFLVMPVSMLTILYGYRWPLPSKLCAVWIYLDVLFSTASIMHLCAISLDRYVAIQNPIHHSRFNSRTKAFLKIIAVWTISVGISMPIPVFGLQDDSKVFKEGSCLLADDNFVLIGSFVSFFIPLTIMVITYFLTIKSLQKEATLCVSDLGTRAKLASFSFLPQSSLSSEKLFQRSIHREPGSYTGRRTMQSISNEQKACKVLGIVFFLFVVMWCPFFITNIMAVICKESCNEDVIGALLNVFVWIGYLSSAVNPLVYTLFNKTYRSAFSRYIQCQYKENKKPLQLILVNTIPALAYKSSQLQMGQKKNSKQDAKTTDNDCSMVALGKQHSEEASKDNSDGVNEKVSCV

For `Cc1nc2sccn2c(=O)c1CCN1CCC(=C(c2ccc(F)cc2)c2ccc(F)cc2)CC1`, the values for the Potency in assay [1], in assay [9] and in assay [12] were 26.6 µM (active), 2.59 µM (active) and 26.6 µM (active), respectively. In addition, the Potency entry in assay [2], in [3], in assay [4], in [5], in [6] and in assay [7] was “inactive” in each case. Also, the Potency entry in assay [8], in assay [10] and in assay [11] was “inactive” throughout.

Regarding `CCCCCCOc1cc(C)c(O)c(C)c1C`, the Potency in assay [1] is 31 µM (active); in assay [14], 26 µM (active); in [16], 19 µM (active); in [8], 39.4 µM (active). Further, the Potency entry in assay [2], in [3], in [4], in assay [13], in [5] and in [15] was “inactive” throughout. Also, the Potency entry in [9] and in assay [11] was “inactive” each time.

On to `O=C1NC(=O)c2cc([N+](=O)[O-])ccc21`, for which the Potency result in assay [1], in [2], in [3], in assay [4], in [5] and in assay [6] was “inactive” in each case. Moreover, the Potency entry in assay [7], in assay [9], in assay [17], in assay [18], in assay [10] and in assay [11] was “inactive” throughout. Moreover, the Potency entry in [12] was “inactive”. For the same compound, the Potency in [8] is 55.4 µM (active).

As for `CCCc1c(OCCCOc2ccc(OCC(=O)O)cc2)ccc(C(C)=O)c1O`, the Potency result in assay [1], in assay [2], in assay [3], in [4], in assay [13] and in [5] was “inactive” throughout. Also, the Potency entry in assay [16], in assay [17], in assay [10], in assay [19], in assay [11] and in [12] was “inactive” throughout. Besides, the Potency in assay [8] was 54.9 µM (active).

Consider `CC(C)Cn1cnc2c1c(=O)n(C)c(=O)n2C`, for which the Potency entry in [1], in assay [2], in assay [3], in assay [4], in assay [14] and in assay [6] was “inactive” in each case. Besides, the Potency entry in assay [7], in [16], in assay [8], in [9], in [17] and in [18] was “inactive” in each case. The Potency entry in assay [20], in assay [10], in assay [19] and in assay [12] was “inactive” throughout.

As for `CC(=O)S[C@@H]1CC2=CC(=O)CC[C@]2(C)[C@H]2CC[C@@]3(C)[C@@H](CC[C@@]34CCC(=O)O4)[C@H]12`, the Potency result in assay [1], in assay [3], in [4], in [13], in assay [5] and in [14] was “inactive” each time. The Potency entry in assay [7], in assay [10] and in assay [11] was “inactive” throughout. Besides, the Potency in assay [2] was 24.3 µM (active).

On to `Cc1cc2c(C(C)C)c(O)c(O)c(C=O)c2c(O)c1-c1c(C)cc2c(C(C)C)c(O)c(O)c(C=O)c2c1O`, for which the Potency was 10.6 µM (active) in [1], 17.8 µM (active) in [14] and 11.2 µM (active) in [7]. Besides, the Potency entry in assay [2], in [3], in [4], in assay [5], in assay [9] and in assay [17] was “inactive” each time. Also, the Potency result in assay [10] is “inactive”.

Turning to `CN[C@H]1CC[C@@H](c2ccc(Cl)c(Cl)c2)c2ccc(S(N)(=O)=O)cc21`, the Potency in [1] was 61.1 µM (active); in assay [10], 48.6 µM (active). Also, the Potency entry in [2], in assay [3], in assay [4], in [13], in [5] and in assay [14] was “inactive” throughout. The Potency result in assay [7], in assay [16] and in assay [17] was “inactive” throughout.

For `O=C1c2ccccc2C(=O)c2cc(S(=O)(=O)O)ccc21`, the Potency result in assay [1], in assay [2], in assay [3], in [4], in [14] and in [6] was “inactive” throughout. For the same compound, the Potency result in [7], in assay [16], in [8], in assay [9], in assay [17] and in [18] was “inactive” in each case. Also, the Potency entry in [20], in assay [10], in assay [19], in assay [11] and in assay [12] was “inactive” throughout.
